Inconclusive results are not listed. A number with no mark means an inactive call. The source made the active and inactive calls. The call rests on the fitted dose curve; in most records, active means well fitted inhibition curve with a large enough effect; inconclusive means small, poorly fitted or top-dose-only effect; inactive means flat fitted curve, though single readings scatter.
target: Calcium and integrin-binding protein 1 (Homo sapiens) (UniProt Q99828); assay: Primary qHTS for Identification of Calcium Integrin Binding Protein 1 (CIB1) Competitor (AID 1508620); conditions: CIB1-GST / FITC-alphaIIb peptide fluorescence polarization; series mostly up to 114 µM; activity change, negative = inhibition: at the top concentration; further: top concentration of the series differs between compounds
Procedure, shortened: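 Fluorescence polarization competition: GST-tagged CIB1 (1 uM final) preincubated with compound 15 min at room temperature, then FITC-labelled alphaIIb peptide (100 nM final) added. After 15 min at room temperature, polarization read at Ex 480/Em 540.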
On the % scale 0 is the no-effect control and ±100 the full control effect.

Calcium and integrin-binding protein 1 (Homo sapiens), sequence (Q99828 whole entry, looked up): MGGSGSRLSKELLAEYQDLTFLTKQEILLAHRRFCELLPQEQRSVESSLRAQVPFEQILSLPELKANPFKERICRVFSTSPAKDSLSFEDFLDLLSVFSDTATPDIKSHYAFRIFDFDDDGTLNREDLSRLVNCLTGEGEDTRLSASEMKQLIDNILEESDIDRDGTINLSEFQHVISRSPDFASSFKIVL

Point of comparison: COc1cc(F)c(S(=O)(=O)N2CCCN(S(=O)(=O)c3cccc(N)c3)CC2)c(F)c1, “activity change, negative = inhibition” value 0.481%. Against it:
- Cc1cc2c(s1)c1cnn(Cc3cc(OC(F)(F)F)ccc3F)c(=O)c1n2C — higher, 6.34%
- NC(=O)C1CCN(c2nc(-c3ccc(C(F)(F)F)cc3)cs2)CC1 — lower, -3.48%
- Cc1ccc(NS(=O)(=O)c2cccc(Cl)c2)cc1C — higher, 6.33%
- O=[S+]([O-])(c1c(F)cccc1F)N1CCN([S+](=O)([O-])c2cccc3nonc23)CC1 — lower, -0.115%
- O=[S+]([O-])(c1cc2ccccc2o1)N1CCN([S+](=O)([O-])c2c(F)cccc2F)CC1 — higher, 0.977%
- O=C(OCC#CCSc1nnc(-c2ccco2)o1)c1ccc(F)cc1 — lower, 0.273%
- Cc1ccc(N[S+](=O)([O-])c2cc3c(cc2Cl)NC(=O)CO3)cc1Br — lower, -5.18%
- FC(F)(F)c1ccccc1-c1nc(NCc2ccc(C3CCCCC3)cc2)c2ccccc2n1 — higher, 5.01%
- COc1ccc(C2Nc3ccccc3C(=O)N2Cc2ccccc2)cc1COc1ccc(C)cc1 (stereo unspecified) — higher, 1.29%
- Cc1ccc(OCCn2c(CCNC(=O)C(C)(C)C)nc3ccccc32)cc1 — higher, 5.75%
- Cc1cnc(-c2ccccc2C(F)F)nc1NCC1CN(c2cnccn2)C1 — lower, 0.273%
- C=CCNc1oc(-c2cccc(Br)c2)nc1C#N — lower, -0.304%
- O=S1(=O)N=C(Oc2ccc3ccccc3c2)c2ccccc21 — lower, -11.1%

O=C(Cc1nnc(-c2cc3ccccc3[nH]2)s1)Nc1cc(C(F)(F)F)ccc1Cl was tested, and the Potency was “inactive”.

COc1cc(O)c(C(CC(=O)N2CCC(c3ccccc3)CC2)c2ccc3c(c2)OCO3)c(OC)c1 (stereo unspecified) was tested, and the “activity change, negative = inhibition” value was -0.653% [at 228 µM].

Source: PubChem BioAssay (NCATS)
